Hits are enriched below; roughly 31% of the tested compounds scored in any of these assays.
PLAP activator – activators of human placental alkaline phosphatase | P05187 | purified PLAP enzyme, luminescent substrate read-out; hits give high values | activation fold at 20 µM | 96,000 tested, 1.2% active | AID 696; in the data active = activation fold above about 2
CYP2C19 inhib – blocks human cytochrome P450 2C19 | P33261 | CYP2C19 Supersomes, luciferin-H EGE luminescence, 30 min | inhibition, % at 5 µM | 96,000 tested, 21% active;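 active = CYP2C19 inhibition above a set limit at 5 µM in the primary screen, cut at about 50% in these data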;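 also: plate controls were negative control wells for no effect and 2.5 mM tranylcypromine positive control for full effect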
CYP2C9 inh – inhibitors of human CYP2C9. P11712. CYP2C9 Supersomes, luciferin-H conversion, luminescence. inhibition, % at 5 µM. 96,000 tested, 20% active. AID 777;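 active = blocking of liver enzyme CYP2C9 beyond about 50% at 5 µM, limit read from the data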
Target sequence (P11712 whole entry, looked up): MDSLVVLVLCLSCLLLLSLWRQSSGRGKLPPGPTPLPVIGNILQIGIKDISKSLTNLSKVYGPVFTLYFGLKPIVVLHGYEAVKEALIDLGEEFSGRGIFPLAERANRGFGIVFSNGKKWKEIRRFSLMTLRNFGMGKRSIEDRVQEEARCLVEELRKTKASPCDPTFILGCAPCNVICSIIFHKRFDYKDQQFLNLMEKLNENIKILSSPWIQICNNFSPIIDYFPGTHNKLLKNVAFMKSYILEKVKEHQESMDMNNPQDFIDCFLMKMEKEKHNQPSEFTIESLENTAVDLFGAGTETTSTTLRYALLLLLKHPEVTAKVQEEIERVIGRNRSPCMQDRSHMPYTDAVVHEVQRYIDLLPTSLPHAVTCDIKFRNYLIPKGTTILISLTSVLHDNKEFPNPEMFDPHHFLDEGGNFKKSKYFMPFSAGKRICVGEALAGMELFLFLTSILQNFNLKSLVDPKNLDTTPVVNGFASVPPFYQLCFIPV
CYP2C9 activ – activators of human CYP2C9; P11712; recombinant CYP2C9, luciferin-H conversion, luminescence; hits give high values; factor 1 = untreated enzyme, 0 = blocked; activation factor at 5 µM; 96,000 tested, 1.4% active;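 active = activation factor of 2 or more for CYP2C9 at a 5 µM dose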;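 also: 0 = sulfaphenazole-blocked wells and 1 = vehicle-only wells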
CYP2C19 activ – increases human CYP2C19 enzyme activity; AID 1025; activation factor at 5 µM; 96,000 tested, under 10 active; recombinant CYP2C19, luciferin-H EGE luminescence; hits give high values; 0 = fully inhibited enzyme, 1 = untreated enzyme;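 active = activation factor of at least 2 at 5 µM in the primary screen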;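 also: 0 = wells with 2.5 mM tranylcypromine and 1 = vehicle-only wells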
The depositor's hits bear a star; . = no result shown.

SMILES	PLAP activator	CYP2C19 inhib	CYP2C9 inh	CYP2C9 activ	CYP2C19 activ
Cc1ccc(CNc2cc(-c3nn4c(C)nnc4s3)ccc2C)s1	0.8	27.8	54.0*	0.5	0.7
O=C1/C(=C\Nc2ccc(Cl)cc2)CCN1c1ncccn1	0.9	20.1	44.9	0.6	0.8
O=C1CC(c2ccco2)CC2=C1C(c1ccccc1)n1nc(C(F)(F)F)nc1N2 (stereo not drawn)	1.2	30.0	62.1*	0.4	0.7
Cc1noc(C)c1C(=O)N1CCN(CCc2ccccc2)CC1	1	17.3	7.3	0.9	0.8
CC1Cc2ccccc2N1C(=O)CSc1nnc(Cc2ccccc2)n1CCc1ccccc1 (stereo not drawn)	.	92.3*	93.0*	0.1	0.1
Cc1cc(-n2c(SCCC#N)nnc2-c2cccnc2)ccc1Cl	0.9	2.7	-16.7	1.2	1
O=C(Cn1c(=O)oc2ccccc21)N1CCN(c2ccccc2)CC1	1.1	23.5	-2.1	1	0.8
O=C(Cc1ccc(Br)cc1)c1ccc(O)cc1O	1.2	70.7*	53.8*	0.5	0.3
Cc1cccc(NC(=O)NCCN2C(=O)C3C4C=CC(C4)C3C2=O)c1 (stereo not drawn)	1.1	79.6*	6.3	0.9	0.2
O=C(O)CSc1nnc(-c2ccncc2)n1C1CCCCC1	1.1	-2.6	-18.0	1.2	1
O=C(CSC1=NCCS1)N1CCCC1	0.9	12.7	16.7	0.8	0.9
CC12CCC(C(=O)NCCCn3ccnc3)(OC1=O)C2(C)C (stereo not drawn)	1.2	75.8*	32.3	0.7	0.2
CC1CC(C)CN(CCCNC(=O)Cn2ncn3cccc3c2=O)C1 (stereo not drawn)	1	-1.5	6.3	0.9	1
Cc1cccc(-n2c(SCC(=O)Nc3nonc3C)nnc2-c2ccoc2C)c1	1.2	45.0	54.5*	0.5	0.6
COc1cc(C2=NOC(C(=O)NCc3ccc(F)cc3)C2)cc(OC)c1OC (stereo not drawn)	1	69.4*	-60.9	1.6	0.3
COCCNC(=O)c1c[nH]n2c(=O)cc(C3CCN(C(=O)OC(C)(C)C)CC3)nc12	1.6	8.7	62.2*	0.4	0.9
CCCC(=O)NCCc1ccc(S(N)(=O)=O)cc1	1.2	-16.2	16.7	0.8	1.2
O=c1cc(N2CCN(c3cccc(Cl)c3)CC2)[nH]c(=O)n1C1CCCCC1	0.9	49.0	24.7	0.8	0.5
O=C1CCCN1CCCNCC(=O)N1c2ccccc2Sc2ccccc21	1.7	8.1	10.0	0.9	0.9
COCCCn1c(Cc2csc(Nc3ccc(F)cc3)n2)nnc1SCC(N)=O	0.9	1.0	21.2	0.8	1
Cn1c(NCC(O)CO)nc2c1c(=O)n(Cc1ccc(Cl)c(Cl)c1)c(=O)n2C (stereo not drawn)	1.4	15.1	27.9	0.7	0.8
COc1ccccc1NC(=O)CNS(=O)(=O)c1ccccc1	1	96.0*	-53.5	1.5	0
COc1cccc(OC)c1OCCCCN1CCCC1	0.9	1.1	-10.5	1.1	1
O=C(CNS(=O)(=O)c1cccs1)N1CCCC1	0.9	9.6	-4.0	1	0.9
COc1ccc(C(=O)Nc2cccc(C)c2)cc1	0.9	71.2*	9.3	0.9	0.3
SMILES	PLAP activator	CYP2C19 inhib	CYP2C9 inh	CYP2C9 activ	CYP2C19 activ
CC1(C)Cc2c(C#N)c(OCC(=O)c3ccccc3)nc(-c3ccoc3)c2CO1	1	12.9	4.8	1	0.9
Cc1cc(N)n(-c2ccc3ccccc3c2)n1	1	11.7	0.9	1	0.9
Cc1ccccc1-n1c(SCC(=O)N2CCN(c3ccccc3)CC2)nnc1-c1ccncc1	1.5	83.8*	75.9*	0.2	0.2
COc1cc(/C=N/n2cnnc2)ccc1OCCSc1ccc(C)cc1	1	79.5*	53.8*	0.5	0.2
CCCCNS(=O)(=O)c1ccc2nc(SCC(=O)Nc3sccc3C#N)[nH]c2c1	1.9	68.6*	97.4*	0	0.3
COc1ccc2nc(SCC(N)=O)cc(C)c2c1	0.7	3.2	-43.9	1.4	1
O=C(NC1CC2CCC(C1)N2C(=O)NCc1ccccc1)NC12CC3CC(CC(C3)C1)C2 (stereo not drawn)	1	10.8	2.3	1	0.9
COc1ccccc1NC(=O)Cn1c(=O)oc2ccccc21	1	29.8	-10.0	1.1	0.7
